Sampled rows, rich in hits. Any-hit rate of the full collection: about 19%.
HT1080 IDH1KD tx = HT-1080 IDH1 knockdown cell toxicity (counter line); Potency, µM (titrated, usually from 46.1 µM), actives largely listed as cytotoxic; actives 2% (n = 360,000); HT-1080 IDH1 knockdown viability, ATP luminescence, 48 h
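HT-1080-IDH1KD cells (IDH1 knocked down), 750/well in RPMI with 5% FBS, treated with compound 48 h at 37 degrees C. Viability by CellTiter-Glo luminescence, normalised to DMSO and no-cell wells; concentration-response curves classed.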
KB-V1 cytotox = kills drug-selected multidrug resistant KB-V1 cells. KB-V1 MDR cells viability, CellTiter-Glo, 72 h. Potency, µM (highest dose often 46.1 µM), actives largely listed as cytotoxic. actives 3.4% (n = 400,000). AID 1347076; further: nearly all actives have a fitted effect of over 60% in size
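Readout: CellTiter-Glo luminescence, 10 min after addition. Cells: KB-V1 MDR subline, 72 h at 37 degrees C with compound. Analysis: corrected, normalized data fitted to concentration-effect curves.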
HT1080NT lethal = kills 2HG-producing HT-1080-NT fibrosarcoma cells; Potency, µM (series often up to 46.1 µM), usual class: cytotoxic; HT-1080-NT fibrosarcoma viability, CellTiter-Glo ATP luminescence, 48 h; actives 1.6% (n = 360,000);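 further: NT is the 2HG producing partner of a matched IDH1 knockdown line; nearly all actives have a fitted effect of over 55% in size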
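Toxicity toward the 2HG-producing NT line was scored as %Activity, normalised to DMSO and no-cell wells, from CellTiter-Glo luminescence after 48 hours' treatment.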
TDP1 cell noCPT = qHTS for Inhibitors of human tyrosyl-DNA phosphodiesterase 1 (TDP1): qHTS in cells in absence of CPT; DT40 Tdp1-/- hTDP1 cells, no CPT, ATP luminescence, 48 h; Potency, µM (doses to about 46.2 µM), hits mostly inhibitors; actives 15% (n = 420,000); further: nearly all actives have a fitted effect of over 55% in size
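Compound effects on proliferation are scored in DT40 Tdp1-/-;hTDP1 cells in the absence of CPT. ATP levels (CellTiter-Glo luminescence) are recorded after a ≥48 hr, 37 °C incubation.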
DT40 TDP1 CPT = growth inhibition of DT40 Tdp1-/-;hTDP1 cells with camptothecin (screen for TDP1 inhibitors) | Potency, µM (doses to about 46.2 µM), most hits filed as inhibitors | actives 12% (n = 420,000) | chicken DT40 Tdp1-/-;hTDP1 cells + 20 nM CPT, ATP luminescence, 48 h | AID 686979; further: nearly all actives have a fitted effect of over 55% in size
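Cell growth measured by CellTiter-Glo luminescence after a minimum 48 h, 37 C compound exposure with 20 nM CPT in Tdp1-knockout DT40 cells stably expressing hTDP1, seeded 400/well; qHTS titration format.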
KB-3-1 cytotox = KB-3-1 parental cell cytotoxicity; Potency, µM (top dose mostly 46.1 µM), hits mostly cytotoxic; actives 1.4% (n = 400,000); AID 1347075; KB-3-1 viability, CellTiter-Glo ATP luminescence, 72 h; further: nearly all actives have a fitted effect of over 60% in size
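Screening of KB-3-1 cells (DMEM, 10% FBS, phenol-red free) ran from lowest to highest compound concentration; after 72 h at 37 °C viability was read luminescently and curves fitted.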
A number is an active result; i = inactive; ? = inconclusive; nt = no result shown. The call rests on the fitted dose curve; in most records, active means well fitted curve in the direction sought with a large enough effect; inconclusive means small, poorly fitted or top-dose-only effect, or another doubt; inactive means no such curve, though single readings can be large; an effect the other way counts as inactive or inconclusive.

SMILES	HT1080 IDH1KD tx	KB-V1 cytotox	HT1080NT lethal	TDP1 cell noCPT	DT40 TDP1 CPT	KB-3-1 cytotox
COc1cc(OC)cc(-c2c(C#Cc3ccsc3)c3cc(-c4ccc(N(C)C)nc4)ccc3n2C)c1	i	i	i	21µM	?	i
O=C(CN1C(=O)CCC1=O)Nc1ccc(Cc2ccc(NC(=O)CN3C(=O)CCC3=O)cc2)cc1	i	?	i	i	i	i
Cc1ccsc1/C=N/NC(=O)Cc1ccc(Cl)cc1	i	i	i	?	?	i
CC(C)(C)OC(=O)N1CCC(c2c(C(=O)NC3CCCCC3)cnn2-c2ccc(F)cc2F)CC1	nt	i	nt	?	21µM	i
COc1cc(COc2ccc3c(C)c(Cc4ccccc4)c(=O)oc3c2C)cc(OC)c1OC	?	i	i	18µM	21µM	i
COc1ccc(N2C(=O)C3CCCN3C2c2ccc(C)o2)cc1 (stereo not drawn)	i	i	i	i	i	i
COc1cccc(NC(=O)CN(C)CC(=O)Nc2ccc3c(c2)OCO3)c1	i	i	i	i	i	i
O=C(Nc1ccc(S(=O)(=O)Nc2ccccc2)cc1)C1COc2ccccc2O1 (stereo not drawn)	?	i	?	20.6µM	16.4µM	i
O=C(CSC1CN(C(c2ccccc2)c2ccccc2)C1)N/N=C/c1ccccc1	23µM	i	?	?	16µM	i
O=C(Nc1cc(C(F)(F)F)ccc1Cl)c1cc(-c2ccc3c(c2)OCCO3)on1	nt	i	nt	?	?	i
COc1ccc(NC(=O)Nc2nnc(SCC(=O)Nc3cccc(C)c3C)s2)cc1	nt	nt	nt	7.3µM	18µM	nt
CCCCCN(C(=O)CCC(=O)OCc1cccc(C(F)(F)F)c1)c1c(N)n(CCCC)c(=O)[nH]c1=O	i	i	i	?	i	i
Cc1oc(-c2cccc(Cl)c2)nc1CN1CCCC(C(=O)NC(C)c2ccc3c(c2)OCCO3)C1 (stereo not drawn)	16.4µM	25.9µM	?	11.6µM	20.6µM	?
CC(=O)Nc1ccc(S(=O)(=O)N(C)c2ccc(OCC(=O)Nc3ccccc3C(C)=O)cc2)cc1	i	?	i	21µM	18µM	i
O=C(Nc1ccc(N2CCOCC2)c2nonc12)C1CCCC1	i	?	i	26µM	18µM	i
CCCNC(=O)c1ccc(N2CCC3(CC2)CC(c2ccccc2)=NO3)c(NC(=O)c2ccco2)c1	i	i	i	16µM	18µM	i
COc1cc2oc3ccc(C#Cc4ccc(N)cc4)cc3c(=O)c2cc1OC	i	i	i	?	?	i
COc1ccc(-c2nn(-c3ccccc3)cc2CNC[C@H]2O[C@@H](n3cnc4c(=O)[nH]c(N)nc43)[C@H](O)[C@@H]2O)cc1	i	i	i	i	i	i
Cc1cccc(NS(=O)(=O)c2ccc(C(=O)NCC3CCCO3)cc2)c1C (stereo not drawn)	i	i	i	i	i	i
COC(=O)c1cc(=O)n(Cc2ccc3c(c2)OCO3)c(=Nc2ccc(F)cc2)s1	i	i	i	?	?	?
C[C@]12CCC(=O)CC1CCC1C2CC[C@@]2(C)C1CC[C@@]21CCO1 (stereo partly drawn)	?	?	?	21µM	?	i
Cc1ccccc1NC(=O)c1ccc(F)c(S(=O)(=O)N(C)Cc2ccccc2)c1	nt	nt	nt	21µM	?	nt
O=C(NCCC1CCCCN1S(=O)(=O)c1ccccc1)C(=O)Nc1ccccc1F (stereo not drawn)	i	i	i	23µM	18µM	i
COc1cccc(NC(=O)Nc2ccc3c(c2)N(C)C(=O)CS3)c1	?	?	?	20.6µM	?	?
Cc1ccc(C(=O)Nc2cc3c(cc2Cl)OCCCO3)cc1	i	i	i	i	i	i
SMILES	HT1080 IDH1KD tx	KB-V1 cytotox	HT1080NT lethal	TDP1 cell noCPT	DT40 TDP1 CPT	KB-3-1 cytotox
Cc1ccccc1NC(=O)CSc1cn(CC(=O)N2CCCC2)c2ccccc12	nt	i	nt	?	?	i
Cc1cc(S(=O)(=O)N2CCCCC2CCNC(=O)C(=O)NCC2CCCO2)ccc1F (stereo not drawn)	i	2.6µM	i	?	i	i
Cc1nn(C)c(Cl)c1S(=O)(=O)N(Cc1ccco1)c1ncnc2nc[nH]c12	nt	i	nt	i	i	i
CCCc1c(C(=O)N/N=C(\C)c2ccc3c(c2)OCO3)nnn1-c1nonc1N	i	i	i	i	i	i
Cc1[nH]ccc(=O)c1OCc1c(Cl)cccc1Cl	i	i	i	i	i	i
Cc1ccc(C(=O)n2nc(C)c(S(=O)(=O)N3CCOCC3)c2C)cc1C	nt	i	nt	?	?	i
Cc1ccc2c(c1)C(=O)OC(C(=O)Nc1ncc(Cc3ccc(C(C)C)cc3)s1)C2 (stereo not drawn)	nt	i	nt	nt	nt	i
O=C(Nc1ccc(Br)cc1F)c1cc(S(=O)(=O)NCc2ccc(F)cc2)ccc1F	nt	nt	nt	?	i	nt
CCOC(=O)N1CCN(C(=O)/C=C/c2c(C)nn(-c3ccc(F)cc3)c2Cl)CC1	i	?	i	13µM	?	i
CCOC(=O)c1c(C)oc2nc(C)nc(N3CCN(c4cc(Cl)ccc4C)CC3)c12	nt	?	nt	21µM	4.6µM	i
COc1ccc(CN2CCC2(C)C(=O)Nc2cccc(NS(C)(=O)=O)c2)c2ccccc12 (stereo not drawn)	?	2.91µM	?	?	?	?
O=S(=O)(O)c1cc(O)c2cc(Nc3ccccc3)ccc2c1	i	i	i	i	i	i
CCOc1ccc(-c2c(C(=O)N/N=C/c3ccc(C)cc3)nnn2-c2nonc2N)cc1	i	i	i	?	1.6µM	i
Cc1ccc(/C=C/c2onc(C)c2S(=O)(=O)N2CCC(C(=O)Nc3ccccc3C(F)(F)F)CC2)cc1	nt	?	nt	i	i	i
CC1=C(C(=O)Nc2ccc(Cl)cc2)C(c2ccc(C(F)(F)F)cc2)n2nnnc2N1 (stereo not drawn)	nt	i	nt	nt	nt	i
CCc1ccc(OCC(=O)N(Cc2ccc(Cl)cc2)C2CCS(=O)(=O)C2)cc1 (stereo not drawn)	nt	i	nt	?	?	i
CC(C)C(=O)NC(=S)Nc1ccc(S(=O)(=O)N2CCCC2)cc1	i	15µM	i	16µM	?	i
Nc1nc(CN2CCCCC2)cs1	i	i	i	i	i	i
O=C(N/N=C/c1c[nH]c2ccccc12)c1cc(-c2ccc(-c3ccccc3)cc2)n[nH]1	13µM	16µM	?	?	?	?
N#C/C(=C\c1ccc(-c2nc3ccccc3s2)o1)C(N)=O	i	i	i	18.4µM	?	i
CCc1ccc(CNC(=O)c2ccc(NC(=O)N3CCCCc4ccccc43)cc2)cc1	nt	i	nt	?	20.6µM	i
Cc1ccc(N2C(=O)c3ccccc3C2Nc2cccnc2)nc1 (stereo not drawn)	i	i	i	26µM	15µM	i
CCc1nc2ccc(C(=O)N3CCN(S(=O)(=O)CC)CC3)cn2c1N(CC)CCOC	?	i	i	i	i	i
O=C(/C=C/c1ccc(F)cc1)c1cc(Br)ccc1O	i	i	i	i	i	i
